Bioassay records from PubChem.
Giardia FBPA inh: blocks Giardia fructose-bisphosphate aldolase activity; purified Giardia FBPA; Potency, µM (doses to about 59.6 µM), inactives show top-dose activity, negative = inhibition, actives largely listed as inhibitors; 290,000 tested, 0.71% active; AID 2451; also: % is scaled to controls: 0 for no effect and ±100 for the full control effect; nearly all actives have a fitted effect of over 55% in size
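40 nM FBPA preincubated 10 min at RT with compound (up to 57.5 uM final), then substrate plus GAPDH/TPI/NAD/arsenate coupling and diaphorase/resazurin added. Fluorescence read after 20 min at RT, 525/598 nm.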
Sm TGR inh: inhibitors of Schistosoma mansoni thioredoxin glutathione reductase | purified TGR, DTNB reduction, TNB absorbance 405 nm | AID 485364 | 360,000 tested, 3% active | Potency, µM (top dose mostly 114 µM), for inactives: at the highest dose activity change, negative = inhibition, usual class: inhibitors; also: % is scaled to controls: 0 for no effect and ±100 for the full control effect; nearly all actives have a fitted effect of over 60% in size
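Kinetic colorimetric format: TGR-catalysed, NADPH-driven DTNB reduction monitored via TNB absorbance. Enzyme dispensed at 20 nM; compound exposure 15 min at room temperature before reaction start.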
LmPK inh: blocks Leishmania mexicana pyruvate kinase activity; Q27686; purified LmPK, Kinase-Glo ATP luminescence, 1 h; Potency, µM (series often up to 57.5 µM), inactives show top-dose activity change, negative = inhibition, actives largely listed as inhibitors; 290,000 tested, 0.37% active; AID 1721; also: % is scaled to controls: 0 for no effect and ±100 for the full control effect
Target sequence (Q27686 whole entry, looked up): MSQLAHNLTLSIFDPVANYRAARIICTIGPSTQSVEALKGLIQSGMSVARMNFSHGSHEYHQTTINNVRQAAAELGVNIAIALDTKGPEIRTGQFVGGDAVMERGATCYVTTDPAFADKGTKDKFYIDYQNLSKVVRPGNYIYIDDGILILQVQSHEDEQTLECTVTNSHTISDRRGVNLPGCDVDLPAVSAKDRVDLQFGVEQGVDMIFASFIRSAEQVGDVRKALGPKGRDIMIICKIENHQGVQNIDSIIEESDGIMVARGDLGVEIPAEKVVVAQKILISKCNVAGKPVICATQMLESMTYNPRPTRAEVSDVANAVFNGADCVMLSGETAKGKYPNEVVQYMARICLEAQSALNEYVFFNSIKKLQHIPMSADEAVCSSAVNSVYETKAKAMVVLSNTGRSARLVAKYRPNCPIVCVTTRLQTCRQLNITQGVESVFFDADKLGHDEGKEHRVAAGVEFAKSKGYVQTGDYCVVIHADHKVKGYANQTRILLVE
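Purified LmPK (0.1 nM) converted ADP (0.1 mM) to ATP with PEP (0.5 mM) in imidazole buffer pH 7.2 with KCl and MgCl2, 1 h at room temperature. ATP was read by Kinase-Glo luminescence; data normalized to uninhibited and no-enzyme controls.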
RE007 growth inh: less growth of the S. pombe RE007 Vpr strain. S. pombe RE007 Vpr strain, BacTiter-Glo ATP luminescence, 24 h. Potency, µM (titrated, usually from 92.2 µM), for the others: at the highest dose activity change, negative = less growth, actives largely listed as inhibitors. 360,000 tested, 0.21% active. AID 651644; active = well fitted falling curve with a large enough effect; inconclusive = small, poorly fitted or top-dose-only effect; inactive = no such curve, though single readings can be large or run the other way; also: % is scaled to controls: 0 for no effect and ±100 for the full control effect; nearly all actives have a fitted effect of over 50% in size
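Fission yeast strain RE007, carrying one chromosomally integrated HIV-1 vpr copy, was seeded at OD 0.01 in PMG+AL medium with 23 nL pinned compound. After 24 h at 30 °C and 99% humidity, viability was read by BacTiter-Glo luminescence.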
TbPYK inhibitor: inhibitors of Trypanosoma brucei pyruvate kinase | AID 624173 | TbPYK enzyme, Kinase-Glo Plus ATP luminescence, 45 min | Q57TT1 | Potency, µM (top dose mostly 76.8 µM), without a hit: at the top dose activity, negative = inhibition, usual class: inhibitors | 410,000 tested, 0.12% active; also: % is scaled to controls: 0 for no effect and ±100 for the full control effect; nearly all actives have a fitted effect of over 50% in size
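Quantitative HTS: titrated library compounds versus trypanosomal pyruvate kinase in TEA buffer (pH 7.2) containing KCl, MgCl2, BSA and Tween-20. Reactions were initiated with ADP, 130 uM final. Kinase-Glo Plus luminescence was read after 45 min at RT.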
NS1 inh: blocks influenza NS1 protein function. Potency, µM (top dose mostly 46.1 µM), for inactives: top-dose activity, positive = more growth. 270,000 tested, 0.4% active. AID 2326; calls by dose curve; also: actives are rising curves; nearly all actives have a fitted effect of over 50% in size
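Read-out: OD600 growth recovery of NS1-expressing budding yeast. Cells grown overnight at 30C in -URA glucose medium, washed, resuspended and diluted 1:100 in 2% galactose assay medium, pH 6.0. Same strain lacking NS1 served as positive control.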
* marks the source's active call; other numbers are inactive results; [ ] = another dose, or the depositor's remark. Hits are enriched below; roughly 3.5% of the tested compounds scored in any of these assays. Unless noted, calls follow the shape of the dose curve; as a rule, active = well fitted curve in the direction sought with a large enough effect; inconclusive = small, poorly fitted or top-dose-only effect, or another doubt; inactive = no such curve, though single readings can be large; an effect the other way counts as inactive or inconclusive. Potency is read from the fitted curve at half-maximal effect.

For CCN(CC)C(=O)c1ccc2c(c1)N(Cc1ccc(C(F)(F)F)cc1)C(=O)c1ccccc1S2 the results were Sm TGR inh 3% and TbPYK inhibitor 2%.
`COc1cccc([C@@H]2Oc3ccc(Br)cc3C(=O)[C@H]2OC(=O)Nc2cc(OC)c(OC)c(OC)c2)c1` gave Giardia FBPA inh -8%.
O=C(Oc1ccc([N+](=O)[O-])cc1)c1cncc(Br)c1 was read as Giardia FBPA inh -3%, Sm TGR inh 18µM*, LmPK inh -2%, RE007 growth inh 24%, TbPYK inhibitor -13% and NS1 inh 3%.
Cc1ccc2oc(=O)c3cnn(CC(=O)Nc4ccc(Br)cc4C)c3c2c1 was read as Sm TGR inh 0% and TbPYK inhibitor 4%.
For Cn1c(=O)[nH]c(=O)c2c1[nH]c(=S)n2Cc1ccc(Cl)cc1 the results were Giardia FBPA inh inconclusive, Sm TGR inh -5%, LmPK inh inconclusive, TbPYK inhibitor 5.6µM* and NS1 inh 9%.
O=C(O)c1ccc(N2C(=O)CC(N3CCC(c4nc5ccccc5[nH]4)CC3)C2=O)cc1 (stereo not given) was read as Giardia FBPA inh inconclusive, Sm TGR inh 22µM*, LmPK inh 0%, RE007 growth inh 0%, TbPYK inhibitor -12% and NS1 inh 2%.
Screening O=C(NCC(c1cccs1)S(=O)(=O)c1cccs1)c1ccc(C(F)(F)F)cc1 (stereo not given) returned Sm TGR inh inconclusive and TbPYK inhibitor 4%.
`CC(C)COc1ccc(C(=O)CCN2CCCCC2)cc1` gave Giardia FBPA inh -1%, Sm TGR inh 0.35µM*, LmPK inh -2%, RE007 growth inh inconclusive, TbPYK inhibitor -7% and NS1 inh -18%.
For Cc1ccc(/C=C2\SC(=S)N(Cc3ccccc3)C2=O)o1 the results were Giardia FBPA inh -20%, Sm TGR inh inconclusive, LmPK inh 5%, RE007 growth inh 4%, TbPYK inhibitor -7% and NS1 inh -1%.
CCCCNC(=O)c1cnc2c(-c3ccc(OCC)c(OCC)c3)c(C)nn2c1-c1ccccc1 was read as Sm TGR inh 2% and TbPYK inhibitor 2%.
Cc1cccc(C)c1N/C=C/c1onc(C)c1[N+](=O)[O-] was read as Giardia FBPA inh -11%, Sm TGR inh 89µM*, LmPK inh -3%, RE007 growth inh 94%, TbPYK inhibitor 1% and NS1 inh -1%.
COc1ccc(Cl)cc1NC(=O)c1c(NCc2cccnc2)sc2c1CCCC2 was read as Sm TGR inh 20µM* and TbPYK inhibitor inconclusive.
Screening COC(=O)c1ccc(-n2c(CCC(=O)O)ccc2-c2ccccc2)cc1 returned Giardia FBPA inh 7%, Sm TGR inh 14µM*, LmPK inh -1%, RE007 growth inh 34%, TbPYK inhibitor -5% and NS1 inh 2%.
COc1ccc(OC)c2c1C(=O)C(Cl)=C(Cl)C2=O was read as Giardia FBPA inh 1.3µM*, Sm TGR inh inconclusive, LmPK inh -21%, RE007 growth inh inconclusive, TbPYK inhibitor 2.8µM* and NS1 inh -83%.
For CCOc1cc(/C=C2\C(=O)ON=C2c2ccccc2)cc(Br)c1O the results were Giardia FBPA inh -17%, Sm TGR inh 1.4µM*, LmPK inh 1%, RE007 growth inh -8%, TbPYK inhibitor -19% and NS1 inh -2%.
Cn1c(=O)[nH]c(=O)c2c1nc(Br)n2Cc1ccc(Cl)cc1 was read as RE007 growth inh 15% and TbPYK inhibitor -8%.
Nc1nc2c(ncn2C2CCCC2)c(=O)[nH]1 was read as RE007 growth inh 2% and TbPYK inhibitor -4%.
Screening COc1cccc(N2CCN(c3ncnc4onc(-c5ccc(F)cc5)c34)CC2)c1 returned Sm TGR inh 0% and TbPYK inhibitor -5%.
Screening Fc1ccc(-c2c[nH]c(=S)n2Cc2ccccc2)cc1 returned Giardia FBPA inh -3%, Sm TGR inh -3%, LmPK inh 3.5µM*, RE007 growth inh 25% and TbPYK inhibitor inconclusive.
`COc1ccc(C=O)cc1OS(=O)(=O)c1ccc(NC(C)=O)cc1` gave Giardia FBPA inh 0%, Sm TGR inh 4%, LmPK inh 6%, RE007 growth inh 17%, TbPYK inhibitor -6% and NS1 inh 8%.
NC(=O)c1cc(N2C(=O)C=CC2=O)ccc1Cl was read as Giardia FBPA inh -10%, Sm TGR inh 0.4µM*, LmPK inh 7%, RE007 growth inh -4%, TbPYK inhibitor inconclusive and NS1 inh 4%.
Screening COc1ccc(CNC(=O)c2ccc(CS(=O)(=O)c3ccccc3OC)o2)cc1 returned Sm TGR inh 9% and TbPYK inhibitor 0%.
For Oc1ccc(CNc2ccccc2F)c2cccnc12 the results were Giardia FBPA inh 15%, Sm TGR inh 0.11µM*, LmPK inh 21%, RE007 growth inh -12%, TbPYK inhibitor -12% and NS1 inh -7%.
`CCOc1ccccc1C1C(C#N)=C(N)Oc2cc(C)n(C)c(=O)c21` (stereo not given) gave Giardia FBPA inh inconclusive, Sm TGR inh 40µM*, LmPK inh 0%, RE007 growth inh -4%, TbPYK inhibitor -9% and NS1 inh 8%.
For CC[C@@]1(c2ccccc2C)C(=O)N(C(=O)OC)N1C(=O)OC the results were Giardia FBPA inh -16%, Sm TGR inh 6.3µM*, LmPK inh -3%, RE007 growth inh -5%, TbPYK inhibitor -16% and NS1 inh 7%.
For Cc1cc(C)c2c(=O)n(CC(=O)NC3CCCC3)sc2n1 the results were Giardia FBPA inh -16%, Sm TGR inh inconclusive, LmPK inh -5%, RE007 growth inh -13%, TbPYK inhibitor 10µM* and NS1 inh 3%.
O=C(CSc1nnc(CNC(=O)c2c(F)cccc2F)o1)NCc1ccc(F)cc1 was read as Sm TGR inh 28µM*, LmPK inh -12%, RE007 growth inh -1%, TbPYK inhibitor 2% and NS1 inh 7%.
`COCCCNC(=O)CS(=O)Cc1nc(-c2cccc(C)c2)oc1C` (stereo not given) gave Sm TGR inh inconclusive and TbPYK inhibitor 1%.
For Cc1ccccc1C(=O)Nc1ccc2c(c1)OCCO2 the results were Giardia FBPA inh -1%, Sm TGR inh 2%, LmPK inh -10%, RE007 growth inh 11%, TbPYK inhibitor -14% and NS1 inh -11%.
`COc1cccc(C2CC(=O)Nc3c2c(=O)n(C)c2nc4ccccc4n32)c1` (stereo not given) gave Sm TGR inh 1% and TbPYK inhibitor 4%.
